# Reference: PubChem BioAssay AID463173 (ICCB-Longwood Screening Facility, Harvard Medical School, 2010)
# Screen size: about 52,000 compounds; about 4,300 (8.3%) were called active. The sample holds actives, similar compounds and a random draw of the others, so the mix is not that of the screen. Values without a mark were called inactive. No stated cut-off is given here; in the data, active means survival mostly below about 52% (no sharp cut-off); inactive means mostly above about 56%.
# Tested on: DeltatarO mutant
# Assay: growth inhibition of S. aureus wild type versus tarO mutant, primary screen, teichoic acid synthesis inhibitors, RN4220, OD600 (AID 463173)
# Details: OD600, 18 h, active compounds read low, screened at 18.75 µg/mL (by protocol)
row,SMILES,survival
1,Cc1ccc(C(=O)Nc2ccc(C(=O)O)cc2)cc1S(=O)(=O)Nc1ccccc1,74%
2,Cc1nc(-c2ccc(F)cc2)sc1CCNC(=O)c1ccccc1C(F)(F)F,97%
3,Cc1nn(-c2ccccc2)c2sc(C(=O)Nc3cccc(Br)c3)cc12,30% (active)
4,O=C(Cn1ccc2cc(S(=O)(=O)N3CCCCC3)ccc21)NCc1cccc(Cl)c1,117%
5,COc1cc(NC(=O)C(Cc2ccccc2)NS(=O)(=O)c2cccc3nsnc23)cc(OC)c1 (centres undefined),72%
6,Cc1cc(=O)oc2ccccc12,83%
7,CCOc1ccc(S(=O)(=O)N(CC(=O)NCCc2ccc(OC)c(OC)c2)c2ccccc2)cc1,49%
8,CCC1CCCCN1C(=O)CSc1n[nH]c(-c2ccccc2Cl)n1 (centres undefined),102%
9,CCOc1ccccc1CNC(=O)c1cc(-c2ccc(C)c(C)c2)nc2ccccc12,74%
10,CC1=C(C(=O)OC2CCCCCC2)C(c2cccc(F)c2F)CC(=O)N1 (centres undefined),128%
11,CCCCC(Sc1nc2cc3c(cc2c(=O)n1CCCC(=O)NCc1ccc2c(c1)OCO2)OCO3)C(=O)OCC (centres undefined),82%
12,O=C(c1cc(-c2ccc(O)cc2)on1)N1CCN(c2ccccc2)CC1,96%
13,CCCCOc1ccc(NC(=O)CS(=O)CC(=O)Nc2ccc(OC)cc2)cc1 (centres undefined),84%
14,Cc1cc(C)c2c(=O)c3c(oc2c1)C(=O)N(Cc1ccc(F)cc1)C3c1cccc(O)c1 (centres undefined),52% (active)
15,O=C(Nc1cc(C(F)(F)F)ccc1Cl)c1cc(S(=O)(=O)NCc2ccccc2)ccc1F,55%
16,Cc1sc(-c2cc3c([nH]c2=O)CC(c2ccccc2)CC3=O)nc1-c1ccc(Cl)cc1 (centres undefined),73%
17,CCOC(=O)c1c(S(=O)(=O)NCC(=O)Nc2ccc(C)c(Cl)c2)c(C)n(C)c1C,61%
18,Cc1ccc(-n2c(=O)c3c4c(sc3n(CC(=O)c3ccc(Cl)cc3)c2=O)CCC4)cc1C,168%
19,Cc1ccc(Cl)cc1-n1ncc2c(Nc3cccc(C)c3C)ncnc21,82%
20,O=C(Cc1ccccc1)Nc1sc2c(c1C(=O)Nc1ccc(Br)cc1)CCC2,55%
21,Cc1ccc(S(=O)(=O)NC(C)(C)CN2CCCCC2)cc1,96%
22,Cc1ccc(C(c2nnnn2C2CCCC2)N2CCc3ccccc32)cc1 (centres undefined),100%
23,CCCN(CCC)c1nn2c(=O)c(C(=O)NCc3cccc(OC)c3)cnc2s1,84%
24,CC1CCN(CC(=O)N2CCCc3c2c(=O)oc2ccc(OCc4ccccc4)cc32)CC1,98%

row,SMILES,survival
1,O=c1sc2ccccc2n1CCCOc1ccccc1,105%
2,CC(C)NC(=O)C1CCC(Cn2c(=O)c3sccc3n(CC(=O)Nc3ccccc3)c2=O)CC1 (centres undefined),74%
3,Cc1cccc(C)c1NC(=O)c1csc2c1CCCC2,90%
4,CCOC(=O)C1=C(CN2CCN(c3ccccc3OC)CC2)NC(=O)NC1c1ccccc1 (centres undefined),70%
5,CC(=O)Nc1nonc1-c1nnc(SCC(=O)Nc2ccccc2)n1-c1ccccc1,39% (active)
6,O=C(Cn1ncc2c([nH]c3ccccc32)c1=O)Nc1cc(F)ccc1F,81%
7,CCOCCc1nnc(NC(=O)C(=O)c2cc(C)n(-c3cccc(C)c3)c2C)s1,65%
8,COc1cccc(NC(=O)/C(C#N)=C\c2cn(Cc3ccc(Cl)cc3)c3ccccc23)c1,77%
9,O=C(Cn1nnc(-c2ccccc2NC(=O)c2cnccn2)n1)Nc1ccc2c(c1)OCCO2,105%
10,O=C(c1cccc(Cl)c1)N1c2ncnn2C2(CCCCC2)[C@@H]2CCCC[C@@H]21,80%
11,Cn1c(SCC(=O)O)nc2ccccc21,109%
12,CCOc1ccccc1N1CC(c2nc3ccccc3n2CCOc2ccccc2)CC1=O (centres undefined),32% (active)
13,COc1ccccc1N1CCN(c2nc3ccc(C(=O)c4ccccc4)cc3n3c(C)nnc23)CC1,46% (active)
14,O=C(NCCC1=CCCCC1)c1ccc2c(c1)N(Cc1cccc(Cl)c1)C(=O)c1ccccc1S2=O (centres undefined),37% (active)
15,O=C(NCc1ccc(F)cc1)C1CCN(c2ncnc3c2nc2n3CCCCC2)CC1,86%
16,CN1CCc2nc3sc(C(=O)Nc4ccccc4C(F)(F)F)c(N)c3cc2C1,150%
17,CCc1cccc(C)c1NC(=O)CSc1nnc(CC)n2c1cc1occc12,67%
18,CCOc1ccc(NC(=O)CCC(=O)N2CCSc3ccccc32)cc1,75%
19,CCOC(=O)CSc1nc2cc3c(cc2c(=O)n1CCCC(=O)NCc1ccc2c(c1)OCO2)OCO3,83%
20,CN(C)c1ccc(C(CC(=O)O)NC(=O)c2ccc(Cl)cc2)cc1 (centres undefined),104%
21,COc1ccc(CNC(=O)CN(c2ccc(C)cc2)S(=O)(=O)c2c(C)n[nH]c2C)cc1,85%
22,Cc1nc2cc(-c3cccc(F)c3)nn2c(C)c1CCC(=O)Nc1ccccc1C(N)=O,61%
23,Cc1ccc(C2=CC(c3ccc(Cl)cc3)n3nc(-c4ccc(C)cc4)nc3N2)cc1 (centres undefined),44%
24,Cc1cc(C)nc(NC(=O)COc2ccc(Br)cc2)n1,84%

row,SMILES,survival
1,C#CCSc1nc2sc3c(c2c(=O)n1Cc1ccccc1)CCCC3,33% (active)
2,COc1ccc(Cl)cc1-n1c(CCC(=O)O)ccc1-c1ccc(C)cc1,73%
3,CC(C)C(c1nnnn1C(C)(C)C)N(Cc1cc2cc3c(cc2[nH]c1=O)OCCO3)C1CCCCC1 (centres undefined),109%
4,CC(=O)c1ccc(N2CCN(c3nc4ccccc4c4nc(-c5cccc(C)c5)nn34)CC2)cc1,41% (active)
5,CCCc1ccc(OCC(=O)Nc2sc(C(=O)OCC)c(C)c2C(=O)OCC)cc1,82%
6,CCn1cc(C(=O)OCC(=O)Nc2cc(Cl)ccc2C)c(=O)c2ccc(C)nc21,74%
7,CCOc1ccc(CC(=O)NCCc2csc(-c3ccc(Cl)cc3)n2)cc1,67%
8,CSc1nsc(NC(=O)Nc2ccccc2C(F)(F)F)n1,13% (active)
9,CCOC(=O)c1ccc(Nc2nc3ccccc3nc2NS(=O)(=O)c2ccc(Cl)cc2)cc1,37% (active)
10,O=C(NCCc1ccc(Cl)cc1)c1cnc2sc(N3CCOCC3)nn2c1=O,77%
11,CCOC(=O)c1cc2c(=O)n3ccccc3nc2n(CCOC)c1=NC(=O)c1cc2ccccc2o1,58%
12,CCCNC(=O)c1c(NC(=O)c2ccccc2)sc2c1CCC(C(C)(C)C)C2 (centres undefined),9% (active)
13,CCOC(=O)COc1ccc(C2C(C(=O)OC)=C(C)NC3=C2C(=O)c2ccccc23)cc1Cl (centres undefined),119%
14,Cc1c(NC(=O)c2ccc(-c3cccc([N+](=O)[O-])c3)o2)cccc1-c1nc2cc(Cl)ccc2o1,52%
15,COc1ccc(OC)c(CNC(=O)c2ccc(NC(=O)c3nsc4ccccc34)cc2)c1,80%
16,Cc1nnc2c3ccccc3nc(Nc3ccc(F)cc3Cl)n12,83%
17,Cn1cc(-c2cc3n(n2)CCC(=O)N3CCCC(=O)Nc2ccccc2F)c2ccccc21,134%
18,CCOc1ccccc1NC(=O)c1c(NC(=O)Cc2ccccc2)sc2c1CCCC2,81%
19,COc1ccc(S(=O)(=O)NCCc2nnc3ccc(SCC(=O)Nc4ccc(C(F)(F)F)cc4)nn23)cc1,81%
20,COc1cccc(C(=O)N2CCN(CCc3ccncc3)CC2)c1,87%
21,Cc1ccc(-c2cc3ncc(C(=O)c4cc([N+](=O)[O-])ccc4O)cn3n2)cc1,8% (active)
22,COc1ccc(-c2nc3cc(C)ccn3c2NC(=O)c2ccc(F)cc2)cc1,37% (active)
23,Cc1cc(Oc2nc3ccccn3c(=O)c2/C=C(\C#N)c2nc3ccccc3s2)ccc1Cl,63%
24,COc1ccc(/C=C/C(=O)Nc2cc(-c3nc4ccccc4o3)ccc2OC)cc1,50%

row,SMILES,survival
1,CC1(C)CC2CC(C)(CN2C(=O)c2cc(-c3ccccc3)on2)C1 (centres undefined),99%
2,CCN(CC)S(=O)(=O)c1ccc2c(c1)N(CC(=O)N(C)Cc1ccccc1)C(=O)CO2,82%
3,CCCCN(CC)C(=O)c1ccc2c(c1)NC(=O)c1ccccc1S2,104%
4,Cc1ccc(C)c(S(=O)(=O)c2cn(C)c3cc(N4CCCCC4C)c(F)cc3c2=O)c1 (centres undefined),86%
5,Cc1cccc(N2C(=O)C(CC(=O)Nc3ccc(F)cc3)N(C3CCCC3)C2=O)c1 (centres undefined),130%
6,COc1ccc(C2CC(=O)c3c([nH]c(C(=O)OC4CCCCCC4)c3C)C2)cc1 (centres undefined),79%
7,COc1ccc(C)cc1NC(=O)CN1C(=O)CCc2cc(S(=O)(=O)N3CCOCC3)ccc21,94%
8,O=C(Nc1ccccc1F)c1nc(S(=O)(=O)Cc2ccccc2F)ncc1Cl,-4% (active)
9,CCc1ccc(CNC(=O)Cn2nc(C)c3c(C)n(-c4ccc(C)cc4)nc3c2=O)cc1,79%
10,Cc1ccc(C)c(NC(=O)CCNS(=O)(=O)c2ccc3c(c2)CCCC(=O)N3)c1,-4% (active)
11,Cc1[nH]n(-c2ccccc2)c(=O)c1C(c1cc(Cl)ccc1O)c1c(C)[nH]n(-c2ccccc2)c1=O,49%
12,COc1ccc(CN2CCN(S(=O)(=O)c3ccc(NC(C)=O)cc3)CC2)c(OC)c1OC,61%
13,O=C(Nc1nnc(S(=O)(=O)N2CCOCC2)s1)c1ccc(F)cc1,78%
14,CC(C)C(=O)N1C2CCC1CC(O)(c1ccccc1F)C2 (centres undefined),86%
15,Cc1cccc(C(=O)Nc2nnc(S(=O)(=O)N(C)Cc3ccccc3)s2)c1,23% (active)
16,Cc1cccc(-c2nc(S(=O)(=O)c3ccc(Cl)cc3)c(N3CCCCCC3)o2)c1,46% (active)
17,Cc1ccc(CNC(=O)Cn2c(=O)n(-c3ccc(C)c(F)c3)c(=O)c3sc4ccccc4c32)cc1,75%
18,COc1ccc(Cl)cc1NC(=O)c1ccc(CN2C(=O)CCn3nc(C)cc32)cc1,66%
19,COc1ccc(CCNC(=O)Cn2cc(C(=O)c3ccc(Cl)cc3)c(=O)c3ccc(C)nc32)cc1OC,79%
20,c1ccc2c(c1)nc1n2CCC1,96%
21,Cc1c(CC(=O)NCc2ccccc2Cl)c(=O)oc2cc(O)ccc12,44% (active)
22,O=C(c1ccccc1)N1c2nc(-c3ccco3)nn2C2(CCCCC2)[C@@H]2CCCC[C@@H]21,62%
